Results: PubChem BioAssay AID1029 (Sanford-Burnham Center for Chemical Genomics, 2008)
In all, about 110,000 compounds went through this assay and about 80 (0.07%) were called active. The sample holds actives, similar compounds and a random draw of the others, so the mix is not that of the screen.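 How the source made its calls: active means inhibition above the mean of the plate negative controls plus 5 SD (cut at about 13% in these data); inactive means the rest.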

assay: inhibitors of macrophage phagocytosis, primary screen, imaging, J774A.1 cells, IgG beads (AID 1029); settings: J774A.1 macrophage IgG-bead phagocytosis, at 5 µM, active compounds read high;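 further: phagocytic index as fraction of beads internalized from green versus red external bead signal; plate controls were DMSO negative control for no effect and cytochalasin-D positive control for full effect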

inhibition, active:
CN(c1nc2ccccc2n2c(-c3ccco3)nnc12)S(=O)(=O)c1ccccc1 14.8% [artifact]
CC(=O)c1c(C)n([O-])c2ccccc2[n+]1=O 79.2%

inhibition, inactive:
CCCCOc1ccc(C(=O)N/C(=C/C=C/c2ccccc2)C(=O)N2CCOCC2)cc1 -6.1%
CC(C)(C)NCCCOc1ccc(Cl)cc1C(C)(C)C -2.22%
CC(OC(=O)c1ccccc1N1C(=O)C2C3CCC(C3)C2C1=O)C(=O)c1ccccc1 (stereo unspecified) -1.86%
Cc1ccc(C)c(NC(=O)CCC(=O)NNC(=O)c2cccs2)c1 1.58%
COC(=O)c1sc(N)c(C(=O)OC)c1COC(=O)CNS(=O)(=O)c1ccc(C)cc1 -11.5%
Cc1cccc(C)c1NC(=O)CSc1ccc([N+](=O)[O-])cn1 -2.92%
O=C(N/N=C/c1coc2ccccc2c1=O)c1cc2ccccc2o1 -4.52%
Cc1cc(/C=C2\SC(=Nc3ccc(N4CCOCC4)cc3)N(C)C2=O)c(C)n1-c1cccnc1 -0.72%
CC1CCCCN1S(=O)(=O)c1ccc(S(=O)(=O)N(CC(=O)Nc2ccccc2)Cc2cccs2)cc1 (stereo unspecified) -1.49%
O=C1NC(c2ccccc2)CCC1(Cl)Cl (stereo unspecified) 2.89%
S=C(NCCc1ccccc1)NCC1CCCO1 (stereo unspecified) 2.03%
CCCCOc1ccc(NC(=O)[C@@H]2CCCN2C(=O)C2CCN(S(=O)(=O)c3ccc(C)cc3)CC2)cc1 -3.36%
CCOC(=O)C1=C(C)NC(=S)NC1c1cccs1 (stereo unspecified) -4.52%
COc1cc(CCC(=O)OCC(=O)Nc2cccc(S(N)(=O)=O)c2)cc(OC)c1OC -3.93%
CCCOC(=O)c1ccc(N2C(=O)c3ccccc3C2=O)cc1 -13.4%
Cc1nn(-c2ccccc2)c2c1C(c1cccc([N+](=O)[O-])c1)N(c1ccccc1)C(=O)N2 (stereo unspecified) -9.61%
CCC(=O)/C=C1\Sc2ccccc2N1CC -1.58%
O=C(NC1CCN(Cc2ccccc2)CC1)c1c(F)cccc1F 2.58%
CCN(CC)S(=O)(=O)c1cc([N+](=O)[O-])ccc1N=Nc1c(O)n(C)c2ccccc12 -7.04%
Cc1cccc(-c2nc3ccccc3c(=O)n2NC(=O)Cc2ccc(Cl)cc2)c1 -9.34%
COc1ccc(/C=C/C(=O)OCC(=O)NCc2cccs2)cc1OC -8.33%
Cc1ccc(C)c(OCC(=O)N2CCN(C(=O)c3ccco3)CC2)c1 -4.31%
CCCCCC(=O)Nc1ccc(S(=O)(=O)Nc2ccc(Cl)nn2)cc1 -11.6%
COc1cc(/C=C/C(=O)N2c3ccccc3Sc3ccc(C(F)(F)F)cc32)cc(OC)c1OC -3.45%
N=c1n(CCc2ccccc2)c2ccccc2n1Cc1ccccc1F -1.86%
Cn1cnc(C(F)(F)F)c1-c1ccc([N+](=O)[O-])cc1 -12.1%
CNC(=S)N/N=C/c1ccc(OCc2ccccc2)c(Br)c1 -0.67%
Cc1ccccc1Cn1nc(C)c(NC(=O)C(F)(F)F)c1C -2.43%
COc1ccc2c(CC(=O)OCC(=O)Nc3ccccc3[N+](=O)[O-])coc2c1 -0.7%
Cc1ccc(NC(=O)CSCC(=O)NC2CCCCC2)cc1 6.8%
Cc1ccc2c(c1)C1CN(C)CCC1N2C(=O)c1ccccc1NS(=O)(=O)c1ccc(F)cc1C (stereo unspecified) -3.92%
N=C1C(=O)OCC1c1ccccc1NC(=O)CN1CCCCC1 (stereo unspecified) -1.24%
Cc1ccnc(NC(=O)Cn2ccc([N+](=O)[O-])n2)c1 -6.53%
CCCn1c(=O)c2c(C(F)(F)F)cc(-c3cccs3)nc2n(CCC)c1=O 1.31%
CCNc1ccc(C(=O)OCC(=O)N2c3ccccc3NC(=O)C2(C)C)cc1[N+](=O)[O-] -2.95%
NS(=O)(=O)c1ccc(N=Cc2ccc(Br)s2)cc1 -3.71%
CCOc1ccc(C(=O)NC(=S)Nc2ccc(NC(=O)C(C)C)cc2)cc1[N+](=O)[O-] -0.7%
O=C(CN1CCSCC1)N/N=C/c1ccc(F)cc1 -0.8%
Cc1ccc(Sc2ccncc2S(N)(=O)=O)cc1 -3.16%
O=C(NN1C(=O)C2C3C=CC(O3)C2C1=O)c1ccncc1 (stereo unspecified) -4.03%
COc1cc(/C=N/O)ccc1OCc1ccc([N+](=O)[O-])cc1 0.55%
Nc1nc(NC(=O)/C=C/c2ccccc2)nn1-c1ccccc1 -0.41%
c1coc(-c2nc3nc4ccccc4n3nc2-c2ccco2)c1 -0.8%
Cn1cc(C(=O)NCc2ccccc2F)cn1 1.49%
CC(C)CNC(=S)Nc1ccc(F)cc1 -3.14%
O=C1OC(OC(=O)c2ccccc2Br)C(N2CCOCC2)=C1Cl (stereo unspecified) -11.1%
O=C(/C=C\c1ccc2c(c1)OCO2)NC1(C(=O)Nc2ccc3c(c2)OCCO3)CCCCC1 -2.27%
O=C(/C=C/c1cccc([N+](=O)[O-])c1)NCCSCc1ccco1 6.74%
Cc1ccc(N=C2NC(=O)c3cccc([N+](=O)[O-])c32)cc1 -5.47%
Cc1ccccc1C1=NC(C(F)(F)F)(C(F)(F)F)c2c(n(-c3ccc(F)cc3)c(=O)[nH]c2=O)N1 -2.94%
O=C(NNC(=S)NCc1ccccc1)c1ccc(OC(F)F)cc1 -3.86%
Cc1cc(F)ccc1S(=O)(=O)Nc1ncnc2scc(-c3ccc(F)cc3)c12 0.71%
Cc1ccc(C(=O)NC(C)c2ccccc2)cc1Br (stereo unspecified) -1.23%
CCCCC(=O)Nc1ccc(C(=O)Nc2cc(C(F)(F)F)ccc2Cl)cc1 -2.66%
C=CCc1ccccc1OCC(=O)N/N=C/c1ccccc1OCC 1.26%
S=C(NCC1COc2ccccc2O1)Nc1ccc(Br)cc1 (stereo unspecified) -5.67%
COc1ccccc1N1CCN(CC(=O)NC(=O)NCc2ccco2)CC1 -5.49%
CC1=C(C)CC(C(=O)NNC(=O)c2csc3c2CCC(C(C)(C)C)C3)C(C(=O)O)C1 (stereo unspecified) -3.56%
CCOc1ccc2nc(NC(=O)c3cc([N+](=O)[O-])ccc3N3CCOCC3)sc2c1 3.64%
Cc1[nH]n(-c2ccccc2)c(=O)c1/C=N/NC(=O)c1ccoc1C 3.58%
Cc1nc2ccccc2nc(C)c1=NOCc1ccc(Cl)cc1Cl -8.1%
O=C(NC(=O)N1CCOCC1)c1ccccc1 -2.51%
CC(=O)c1c(N2CCN(c3ccc(F)cc3)CC2)nc(=S)n(-c2ccccc2)c1C -2.05%
Cc1ccc(S(=O)(=O)N(Cc2ccc(Cl)cc2)c2ccccc2C(=O)NCc2cccnc2)cc1 -8.82%
O=C(/C=C\c1cn(-c2ccccc2)nc1-c1cccs1)N1CCOCC1 -5.61%
Cc1ccc(/C=C/C(=O)Nc2cc(S(=O)(=O)N3CCCCCC3)ccc2OCC(F)(F)F)o1 -12.4%
COc1cc(NC(=O)Nc2ccc(C)cc2)cc([N+](=O)[O-])c1 -5.65%
Cc1cc(C(=O)NNC(=S)NC(C)c2ccccc2)cs1 (stereo unspecified) -2.01%
CCc1ccc(C2N3CC4([N+](=O)[O-])CN2CC([N+](=O)[O-])(C3)C4(C)C)cc1 (stereo unspecified) -13.9%
COc1ccc(Cc2nnc(N/N=C/c3ccccc3O)[nH]c2=O)cc1OC -6.04%
COC(=O)c1ccccc1NC(=S)NC(=O)c1ccccc1F -2.31%
Cc1nn(Cc2ccc(Cl)cc2)c(Cl)c1/C=N/NC(=O)c1cccnc1 -2.24%
COc1ccc(NC(=S)NCc2cccs2)c(OC)c1 0.55%
COc1ccccc1-c1nnc(NC(=O)c2ccc3ncsc3c2)o1 -6.06%
CC(C)(C)C(=O)N1CCC[C@@]1(CO)C(=O)O 0.17%
O=C(O)c1ccc2c(c1)C(=O)N(NC(=O)c1ccc(O)cc1)C2=O -5.14%
O=C(N/N=C/c1ccc(Br)o1)c1cncc(Br)c1 -4.83%
O=C(c1cncc(Br)c1)N1CCN(c2ccc([N+](=O)[O-])cc2)CC1 1%
COCCn1c(SCC(=O)Nc2ccc3c(c2)CCC3)nc2ccccc2c1=O -6.84%
COc1ccc(NC(=S)NC2CCS(=O)(=O)C2)cc1 (stereo unspecified) -3.06%
COc1ccc([C@H]2[C@H](C(C)=O)N3N=Cc4ccccc4C3C23C(=O)OC(C)(C)OC3=O)cc1 (stereo partly specified) 5.33%
Cc1nc2c(C(=O)NCc3cccs3)cnn2c(C)c1Cc1ccc(F)cc1 -10.6%
Cc1cc(Cl)ccc1OCCCC(=O)NCc1ccncc1 1.98%
Cc1ccc(SCCC(=O)NC(C(C)C)C(C)C)cc1 -6.42%
COCCNC(=O)c1ccccc1NS(=O)(=O)c1ccc(C)c([N+](=O)[O-])c1 -2.99%
C/C(=N\N1CCN(Cc2ccc(C)cc2)CC1)c1ccco1 -3.06%
CC1CN(S(=O)(=O)c2ccc(C(=O)Nc3sccc3C(N)=O)cc2)CC(C)O1 (stereo unspecified) -5.22%
COc1ccc(OCc2cn3c(C)cc(C)nc3n2)cc1 -0.34%
Cc1ccc(CC(=O)Nc2ccc(OC(F)F)c(Cl)c2)cc1C -0.42%
